# Most compounds without a hit are left out; they make up all but 10% or so of the library.
# GLS inh – blocks human kidney-isoform glutaminase activity; O94925; GLS enzymatic activity, qHTS titration; Potency, µM (top dose mostly 45.5 µM), inactives show at the top dose activity change, negative = inhibition, actives largely listed as inhibitors; 410,000 tested, 0.21% active; AID 624170; further: on the % scale 0 is the no-effect control and ±100 the full control effect
#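 Enzyme dispensed in phosphate buffer (45 mM, pH 8.2, 0.02% Tween-20), compounds pinned in, then 1 mM L-glutamine solution and the glutamate oxidase–HRP–Amplex Red mix added; fluorescence read immediately and again after 30 min at room temperature.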
# JMJD2A Tudor inh – blocks the human JMJD2A Tudor domain; AlphaScreen JMJD2A-Tudor / H3K4me3 peptide binding; Potency, µM (titrated, usually from 114 µM), for inactives: at the top dose activity change, negative = inhibition, usual class: inhibitors; 390,000 tested, 4.4% active; further: on the % scale 0 is the no-effect control and ±100 the full control effect; nearly all actives have a fitted effect of over 50% in size
# HP1b binding inh – inhibitors of HP1-beta chromodomain binding to methylated histone tails; AlphaScreen HP1-beta / biotin-H3K9me3 peptide binding; 390,000 tested, 0.56% active; P83916; Potency, µM (titrated, usually from 114 µM), inactives show top-dose activity change, negative = inhibition, actives largely listed as inhibitors; AID 540317; further: nearly all actives have a fitted effect of over 70% in size
# Target sequence (P83916 whole entry, looked up): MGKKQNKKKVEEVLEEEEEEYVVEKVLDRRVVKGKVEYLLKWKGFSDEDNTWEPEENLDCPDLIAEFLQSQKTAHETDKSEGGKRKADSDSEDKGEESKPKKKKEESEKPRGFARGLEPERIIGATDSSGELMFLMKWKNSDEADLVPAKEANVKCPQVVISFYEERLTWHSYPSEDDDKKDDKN
#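 Compound inhibition of the preformed complex between 50 nM HP1-beta and 50 nM biotinylated H3K9me3 peptide was read by AlphaScreen. Buffer was PBS pH 7.4 with 0.01% Tween-20. Incubations ran 30 min at room temperature, with 10 ug/mL donor/acceptor beads.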
# BAZ2B inh – inhibitors of human BAZ2B bromodomain | Q9UIF8 | AID 504333 | AlphaScreen BAZ2B-H3K14Ac peptide displacement | Potency, µM (doses to about 114 µM), inactives show top-dose activity change, negative = inhibition, usual class: inhibitors | 360,000 tested, 4.4% active; further: on the % scale 0 is the no-effect control and ±100 the full control effect; nearly all actives have a fitted effect of over 60% in size
#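 BAZ2B 50 nM plus b-H3(5-23)K14Ac 50 nM, PBS pH 7.4/0.01% Tween-20, 30 min RT; compound added (max 110 uM), 30 min RT; streptavidin donor/Ni-chelate acceptor beads 10 ug/mL final, 20 min dark; AlphaScreen read.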
# G9a inh – G9a (human) methyltransferase inhibition; Q96KQ7; G9a H3K9 monomethylation, AlphaScreen, 2 h; Potency, µM (series often up to 102 µM), without a hit: at the highest dose activity, negative = inhibition, hits mostly inhibitors; 350,000 tested, 8.8% active; AID 504332; further: on the % scale 0 is the no-effect control and ±100 the full control effect; nearly all actives have a fitted effect of over 75% in size
# Target sequence (Q96KQ7 913-1193 limits assumed): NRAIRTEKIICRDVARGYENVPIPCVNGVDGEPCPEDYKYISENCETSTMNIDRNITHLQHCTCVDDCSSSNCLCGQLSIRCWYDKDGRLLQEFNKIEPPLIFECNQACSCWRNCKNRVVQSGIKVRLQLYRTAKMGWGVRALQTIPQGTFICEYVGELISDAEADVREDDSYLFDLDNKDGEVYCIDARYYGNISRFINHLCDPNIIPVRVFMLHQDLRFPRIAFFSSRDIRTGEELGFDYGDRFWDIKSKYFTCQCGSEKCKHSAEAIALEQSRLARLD
#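 Compounds were preincubated with 20 nM G9a for 15 min, after which biotinylated H3K9 peptide (500 nM) and SAM (20 uM) started a 2 h room-temperature reaction. Monomethylated product was quantified by antibody-based AlphaScreen chemiluminescence.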
# * = called active by the depositor; ? = inconclusive; . = no result shown; ! = a repeat was not active; [ ] = dose if it differs, or a comment. The call rests on the fitted dose curve; in most records, active means well fitted curve in the direction sought with a large enough effect; inconclusive means small, poorly fitted or top-dose-only effect, or another doubt; inactive means no such curve, though single readings can be large; an effect the other way counts as inactive or inconclusive. Potency means the concentration at half of the fitted maximal effect.
SMILES,GLS inh,JMJD2A Tudor inh,HP1b binding inh,BAZ2B inh,G9a inh
N#Cc1nc(-c2ccc(OCc3ccccc3)cc2)oc1NCc1cccnc1,-4%,-23%,-18%,.,?
CCN(CC)S(=O)(=O)c1ccc(OC)c(NC(=S)Nc2ccc(C)c(C)c2)c1,12%,-30%,-9%,?,23%[59 µM]
COCCn1c(SCC(=O)Nc2sccc2C(N)=O)nc2cc(Cl)ccc2c1=O,1%,-15%,15%,-35%,45µM*
CCOC(=O)c1c(C)[nH]c(C(=O)COC(=O)/C=C/c2cccc(OC)c2OC)c1C,-6%,-9%,14%,7%,14%
Nc1nc(-c2ccc(-n3nncc3-c3ccco3)cc2)cs1,12%,-35%,-13%,?,-40%[59 µM]
CC(C)(C)c1ccc(C(=O)N2CCC(c3nc4ccccc4o3)CC2)cc1,-8%,-15%,29%,-7%,-35%[59 µM]
CCN(CC)c1ccc(NC(=O)C2CCN(c3nnc(-n4cccc4)s3)CC2)c(C)c1,17%,-19%,16%,2%[57.1 µM],4µM*
S=c1ncc2[nH]c(=S)[nH]c2[nH]1,?,11µM*,?,.,.
CCCc1nc2c(sc3nc4c(cc32)COC(C)(C)C4)c(=O)o1,2%,-4%,43%,?,22µM*
Cc1nnc(-c2ccc(N3CCOCC3)c([N+](=O)[O-])c2)o1,-1%,1%,38%,-5%,20%[2.33 µM]
COc1ccccc1-n1c(CNC(=O)COc2ccccc2)n[nH]c1=S,2%,7.1µM*,22%,-1%,?
COc1cccc(C(=O)N2CCc3cc(OC)c(OC)cc3C2COc2ccc3c(C)cc(=O)oc3c2)c1 (centres undefined),3%,0%,30%,4%,7%[59 µM]
COCCCNCCCCOc1ccccc1-c1ccccc1,4%,79µM*,?,71µM*,14µM*
CCC(C)[C@H](N)C(=O)NC[C@H]1CC[C@H](C(=O)N[C@@H](Cc2ccccc2)C(=O)O)CC1 (some centres undefined),5%,3%,26%,6%,1%
CCC1CCCCN1C(=S)NC(=O)c1cc(S(=O)(=O)N2CCOCC2)ccc1C (centres undefined),19%,-2%,32%,-26%,45µM*
CCCCSc1nnc2c(n1)[nH]c1ccccc12,2%,22µM*,23%,?,-3%[12.7 µM]
Cc1cc2nc(-c3cccc(NC(=O)CSc4ccc(Cl)cc4)c3)oc2cc1C,-3%,-3%,55%,-15%,-1%[59 µM]
O=C(Cc1ccc(Br)cc1)Nc1ccc(S(=O)(=O)NCC2CCCO2)cc1 (centres undefined),0%,22µM*,-11%,-17%,7%[12.7 µM]
O=C(Cc1c[nH]c2ccccc12)Nc1nc2ccccc2[nH]1,19%,?,-7%,-30%,79µM*
COc1ccc(NC(=O)Cn2cnc3c(oc4ccccc43)c2=O)cc1OC,1%,-28%,36%,-27%,3%[59 µM]
Cc1ccc(C2C=C(c3ccc(Cl)cc3)Nc3nc(NS(=O)(=O)c4ccccc4)nn32)cc1 (centres undefined),-19%,15%,52%,-1%,?
CCOC(=O)n1c(=O)oc2ccc(Cl)cc21,8%,28µM*,27%,5%,20µM*
CC(C)CC(=O)OCc1cc(=O)n2nc(C3CCCCC3)sc2n1,0%,-11%,30%,-1%,14%[59 µM]
COc1ccccc1NC(=O)c1ccc(NC(=O)COC(=O)CCC2CCCC2)cc1,3%,-20%,42%,-30%,4%[59 µM]
c1ccc2c(NCCc3c[nH]c4ccccc34)c3ccccc3nc2c1,9%,50µM*,-7%,35µM*,-11%[2.33 µM]
SMILES,GLS inh,JMJD2A Tudor inh,HP1b binding inh,BAZ2B inh,G9a inh
CCOc1ccc2nc3c(cc2c1)CN(CCCO)C(=NCCOC)S3,4%,-11%[11.4 µM],-17%,-5%,32µM*
CN1CCN(c2ncc3c(n2)CCN(Cc2ccccc2Cl)C3)CC1,7%,79µM*,-10%,?,?
CC(C)C[C@@H]1NC(=O)[C@H](Cc2ccc(O)cc2)NC(=O)[C@H](CCC(N)=O)NC(=O)c2cc([N+](=O)[O-])cc(I)c2NCC[C@@H](C(N)=O)NC1=O,.,.,.,50µM*,7.1µM*
O=C(NN1C(=O)CSC1=S)c1cccnc1,8%,?,12%,?,50µM*
CCC(=O)N1CCc2cc(CNS(=O)(=O)c3ccccc3F)ccc21,-14%,9%,28%[57 µM],6%,2%[59 µM]
CC(=O)Nc1ccc(-c2nnc(SCC(=O)c3ccc4c(c3)Cc3ccccc3-4)n2C)cc1,0%,35µM*,5%,1%,22µM*
N#C/C(=C\c1cccc(NC(=O)c2ccccc2Cl)c1)C(=O)NCCc1ccccc1,-4%,-18%,10%,-4%,?
COc1ccc(CNC(=O)CN2CCN(c3cccc(C)c3C)CC2)cc1,26%,-14%,56%,-1%,44%
CCC1CN(C(=O)N2CCC(C(=O)Nc3cc(C)ccc3C)CC2)c2ccccc2O1 (centres undefined),-5%,?,10%,79µM*,-38%[59 µM]
CCOc1ccccc1CN1CCc2nc(N3CCN(C)CC3)ncc2C1,3%,-22%,55%,79µM*,-3%[12.7 µM]
CCOc1ccc(OCC)c(NC(=O)c2csc3c2CCCC3)c1,-10%,-6%,15%,-2%,-26%[59 µM]
Cc1ccc(OCC(=O)Nc2ccc3nc(SCCOc4ccccc4)sc3c2)cc1,-13%,-11%,30%,-11%,-5%[59 µM]
COCCCNC(=O)Cn1cc(C(C)=O)c2ccccc21,1%,-11%,12%,6%,-4%
Cc1cc(S(=O)(=O)Nc2cc3c(cc2N2CCOCC2)n(C)c(=O)c(=O)n3C)ccc1F,14%,-13%,-17%,-18%,-42%[59 µM]
O=C(c1ccc(C(F)(F)F)cc1)N1CCC(=O)N(C(COCc2ccccc2)Cc2ccccc2)CC1 (centres undefined),0%,-15%,50%,-39%,56µM*
CC(C)(C)OC(=O)N/N=C\c1ccc[nH]1,5%,-10%,27%,-6%,-2%
COc1ccc(CN2CCN(Cc3ccc(C(F)(F)F)cc3)CC2)c(OC)c1,-5%,5.6µM*,?,25µM*,40µM*
COc1ccc(NC2CCCN(C(=O)CCN3CCOCC3)C2)cc1 (centres undefined),11%,-12%,20%,10%,?
COc1ccc(N2CCN(C(=O)CSc3nnc4c(C)cc5cc(C)ccc5n34)CC2)cc1,17%,-19%,-28%,?,45µM*
CCC(=O)Nc1ccc(C(=O)CSc2nc3ccc(C)cc3[nH]2)cc1,11%,-7%,9%,2%,28µM*

# Screens from PubChem.
